Results on 20 compounds are retold here after PubChem BioAssay (NCI).

SMILES strings stand for the structures. This is part of a sample that, as a whole, favours compounds with a hit. Of some 79,000 tested, about 15% had one in any assay. A number with no mark means an inactive call. The source made the active and inactive calls. No stated cut-off is given here; in the data, active means growth inhibition above about 70%; inactive means the rest. *1 amine or outer side, *2 acyl side, *3 side chain or, on linkers, in order; H or OH if unused. Where a SMILES comes first, the peptide text is derived from it. Bridges are numbered along the chain shown (N, C = ends). Roman numbers before positions name the chains, in order. [ ]: non-standard residue; d: D form. Actinocin(1to9) = Cc1c2oc3c(C)ccc(C(=O)[*:2])c3nc-2c(C(=O)[*:1])c(N)c1=O; NMeV = CN[CH](C(=O)O)C(C)C; Sar = CNCC(=O)O

The nature of assay [1]: NCI Yeast Anticancer Drug Screen. Data for the rad50 strain (AID 155).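 Further: 0% = growth of vehicle-only cultures of the same strain.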 Conditions: S. cerevisiae rad50 strain growth inhibition; at 50.0 µM; stronger effect = higher value. Summed up:
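Vehicle-treated cultures provide the reference for the growth inhibition reported for compound-exposed, repair-deficient yeast.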

A short description of assay [2]: NCI Yeast Anticancer Drug Screen. Data for the mec2-1 strain (AID 157). Conditions: S. cerevisiae mec2-1 strain, at 50.0 µM, stronger effect = higher value. Put shortly:
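Each compound was tested on mec2-1 yeast, a strain altered in DNA damage repair or cell cycle control. Growth inhibition is reported relative to vehicle.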

The nature of assay [3]: NCI Yeast Anticancer Drug Screen. Data for the sgs1 mgt1 strain (AID 161).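 Further: 0% = growth of cultures given vehicle only.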 The settings on record: S. cerevisiae sgs1 mgt1 strain, at 50.0 µM, stronger effect = higher value. Put shortly: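 Mutant yeast exposed to compound; growth scored against vehicle-only wells.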
Assay [4] in a line: NCI Yeast Anticancer Drug Screen. Data for the cln2 rad14 strain (AID 165).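 Further: 0% = growth equal to vehicle treated cultures.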 The settings on record: S. cerevisiae cln2 rad14 strain, at 50.0 µM, stronger effect = higher value. Put shortly:
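Test compounds were added to cln2 rad14 yeast cultures; inhibition of growth was then determined by comparison with vehicle treatment.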

A short description of assay [5]: NCI Yeast Anticancer Drug Screen. Data for the bub3 strain (AID 167). The settings on record: S. cerevisiae bub3 mutant strain, at 50.0 µM, stronger effect = higher value. Summed up:
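Mutant yeast screening strain plus compound; vehicle-treated cultures serve as the 0% inhibition reference.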

Assay [6] in a line: NCI Yeast Anticancer Drug Screen. Data for the mlh1 rad18 strain (AID 175). The settings on record: S. cerevisiae mlh1 rad18 strain growth inhibition; at 50.0 µM; stronger effect = higher value. Put shortly:
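Inhibition values reflect reduced growth of mutant yeast versus vehicle-treated controls following compound exposure; the mutations affect DNA damage repair.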

Turning to `CCOC(=S)S.[Cu+2]`, the growth inhibition in assay [1] is 2.55%; in assay [2] it was 4.1%; in assay [3], -2.85%; in assay [4], -33.6%; in assay [5], -36%; in assay [6] it was -17.1%.

On to `C#CCOC(N)=O`, for which the growth inhibition was 1.05% in assay [1]; -15.1% in assay [2]; -7.65% in assay [3]; -18.6% in assay [4]; -14.8% in assay [5]; -17.6% in assay [6].

`C[C@@H]1C[C@@H](O)[C@]2(O)O[C@@H]3C[C@@]4(C=O)[C@@H](CC[C@@H]5[C@@H]4CC[C@]4(C)[C@@H](C6=CC(=O)OC6)CC[C@]54O)C[C@H]3O[C@@H]2O1`: the growth inhibition in assay [1] was -7.25%; in assay [2], -16.6%; in assay [3], 27.4%; in assay [4] it was -4.55%; in assay [5], -15.2%; in assay [6], -96.5%.

For `CCOC(=O)P(=O)(OCC)OCC`, the growth inhibition in assay [1] was 6.9%; in assay [2] it was -37.2%; in assay [3] it was -11%; in assay [4], -1.2%; in assay [5], 4.95%; in assay [6], -1.1%.

Regarding `Cc1cc[n+](C)c(Cc2ccccc2)c1C`, the growth inhibition in assay [1] is -26.7%; in assay [2], -11.1%; in assay [3], -8.9%; in assay [4] it was -26.1%; in assay [5] it was -22%; in assay [6], -28.9%.

Take `O=[As](O)(O)c1ccc(N=Nc2ccccc2)cc1`: the growth inhibition in assay [1] is -4.25%; in assay [2], -14.2%; in assay [3], -6.05%; in assay [4], -19.9%; in assay [5] it was 5.75%; in assay [6] it was -17.2%.

With `O=C(CCSCCC(=O)N/N=C/c1ccc(N(CCCl)CCCl)cc1)N/N=C\c1ccc(N(CCCl)CCCl)cc1`, the growth inhibition is 7% in assay [1]; 3.85% in assay [2]; 9.35% in assay [3]; -6.4% in assay [4]; -9.45% in assay [5]; 16.6% in assay [6].

As for `Nc1cc(Cl)ccc1Cl`, the growth inhibition is 1.1% in assay [1]; -11.3% in assay [2]; -19.2% in assay [3]; -24.9% in assay [4]; 1.15% in assay [5]; -11.8% in assay [6].

As for `COC(=O)c1c(C(=O)OC)c1=[N+]=[N-]`, the growth inhibition in assay [1] was 5.2%; in assay [2] it was -5.35%; in assay [3] it was -0.95%; in assay [4] it was -10.8%; in assay [5], -0.15%; in assay [6], 6%.

As to `C/C=C/C(=O)O`, the growth inhibition is 4.3% in assay [1]; -4.65% in assay [2]; -24.5% in assay [3]; 10.2% in assay [4]; -0.05% in assay [5]; -9.75% in assay [6].

As for `CCC(C)C1NC(=O)C(NC(=O)c2c3nc4c(C(=O)NC5C(=O)NC(C(C)C)C(=O)N6CCCC6C(=O)N(C)CC(=O)N(C)C(C(C)C)C(=O)OC5C)ccc(C)c4oc-3c(C)c(=O)c2N)C(C)OC(=O)C(C(C)C)N(C)C(=O)CN(C)C(=O)C2CCCN2C1=O` (stereo not given) (I: TIP[Sar][NMeV] / II: TVP[Sar][NMeV]; ester I:1-I:C, II:1-II:C; linker I:N-II:N via Actinocin(1to9); configuration not given here), the growth inhibition in assay [1] is 88% (active); in assay [2], 92.2% (active); in assay [3], 91.2% (active); in assay [4], 88.3% (active); in assay [5] it was 89.8% (active); in assay [6] it was 85.7% (active).

As to `C[C@]12CC[C@H]3[C@@H](CC=C4C=C(P(=O)(O)O)CC[C@@]43C)[C@@H]1CC[C@@H]2O`, the growth inhibition was -8.1% in assay [1]; 5.2% in assay [2]; -8.55% in assay [3]; -56.3% in assay [4]; -12.9% in assay [5]; -10.1% in assay [6].

For the compound `COc1ccc2c(c1)CC1N(C)CCC13CCCCC23` (stereo not given), the growth inhibition was 41.8% in assay [1]; 19.5% in assay [2]; -1.2% in assay [3]; 2.1% in assay [4]; -11.4% in assay [5]; -70.4% in assay [6].

As for `CC[N+](CC)(CC)CC.N#CC(C#N)=C([SH2+])[SH2+].N#CC(C#N)=C([SH2+])[SH2+].[Co+2]`, the growth inhibition was 95.3% (active) in assay [1]; 95.8% (active) in assay [2]; 56% in assay [3]; 94.5% (active) in assay [4]; 98.9% (active) in assay [5]; 98.7% (active) in assay [6].

For the compound `CC(=O)OCC1OC(S[As](C)C)C(OC(C)=O)C(OC(C)=O)C1OC(C)=O` (stereo not given), the growth inhibition in assay [1] is -2.85%; in assay [2] it was 13.8%; in assay [3], -8.3%; in assay [4] it was 10.9%; in assay [5], 6.4%; in assay [6] it was 36.8%.

Consider `CCNC1CCCCC1`, for which the growth inhibition in assay [1] was 26.3%; in assay [2], -5.45%; in assay [3], -14.2%; in assay [4] it was 29.1%; in assay [5], -19.1%; in assay [6], 20.1%.

As for `COc1cc2c(cc1O)CCN[C@H]2C`, the growth inhibition is -1.3% in assay [1]; -25.8% in assay [2]; -0.95% in assay [3]; -4.1% in assay [4]; 3.55% in assay [5]; -1.45% in assay [6].

Turning to `[C-]#[O+].[C-]#[O+].[C-]#[O+].[C-]#[O+].[Cr].c1ccc([As](CC[As](c2ccccc2)c2ccccc2)c2ccccc2)cc1`, the growth inhibition in assay [1] is 22.9%; in assay [2] it was 21.4%; in assay [3] it was 8%; in assay [4] it was 6.65%; in assay [5], 36.2%; in assay [6] it was 29.1%.

As for `Clc1cc2nncc(N3CC3)c2cc1Cl`, the growth inhibition in assay [1] was -3.25%; in assay [2], -24.4%; in assay [3], -3.75%; in assay [4], 9.95%; in assay [5] it was -7.8%; in assay [6], -21.4%.

For the compound `CC/C=C/C1(C)C(=O)NC(=S)NC1=O`, the growth inhibition was 5.15% in assay [1]; 3.1% in assay [2]; -7.3% in assay [3]; 1.7% in assay [4]; 11.4% in assay [5]; -2.95% in assay [6].
